{
  "source": "PubChem BioAssay AID647",
  "about": "(Vanderbilt High Throughput Screening Facility, 2007)",
  "note": "Among all 2,200 compounds or so, about 1,400 (64%) were called active.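 How the source made its calls: active means luminescence in either replicate above plate mean of wells with a partly effective reference agonist dose plus 3 SD; inactive means the rest.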 The set was probably picked from earlier hits. The list is a sample of the results.",
  "data": [
    {"assay": "effects on beta-adrenoceptor cAMP reporter signal – cell-based, secondary assay 2, luminescence, counter-screen for D1 allosteric modulator project, confirmation (AID 647);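 further: isoproterenol raises cAMP through native beta-adrenoceptor Gs so signal bypasses D1; raw luminescence counts from the Envision reader with one value per duplicate well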", "conditions": "HEK293 D1 CRE-luciferase, isoproterenol EC30 counter-screen; at 10 µM; stronger effect = higher value", "values": [
      {"smiles": "CCCCNc1nc2ccccc2nc1NS(=O)(=O)c1cccs1", "luminescence": "3780 (active)"},
      {"smiles": "CCSc1nc(C)nc2c1oc1ccccc12", "luminescence": "3530 (active)"},
      {"smiles": "N#Cc1nc(Cc2ccccc2)oc1NCCc1ccccc1", "luminescence": "4280 (active)"},
      {"smiles": "COc1ccc(-c2cc(C(F)(F)F)nc(S(C)(=O)=O)n2)cc1OC", "luminescence": "4780 (active)"},
      {"smiles": "Cn1c(/C(C#N)=C2/CCCCCN2)nc2ccccc21", "luminescence": "3990 (active)"},
      {"smiles": "CCn1cc(C(=O)NCC2COc3ccccc3O2)c2cc(OC)c(OC)cc2c1=O", "note": "(centres undefined)", "luminescence": "2910 (inactive)"},
      {"smiles": "N#CCCN1CCN(S(=O)(=O)c2ccc(S(=O)(=O)NC3CCCCC3)cc2)CC1", "luminescence": "2440 (inactive)"},
      {"smiles": "CCSc1ncnc2c(C#N)c3n(c12)CCCCC3", "luminescence": "6230 (active)"},
      {"smiles": "CCCN1Cc2cccc(C(=O)NCc3ccccc3)c2C1=O", "luminescence": "3680 (active)"},
      {"smiles": "O=C(NCc1ccccn1)c1ccc2nc(-c3ccco3)c(-c3ccco3)nc2c1", "luminescence": "2550 (inactive)"},
      {"smiles": "O/N=C(\\c1ccc2c(c1)OCCO2)C1CCCCC1", "luminescence": "2880 (active)"},
      {"smiles": "Cc1ccc(C2CC(c3cccc(Br)c3)n3nc(N)nc3N2)cc1", "note": "(centres undefined)", "luminescence": "3660 (active)"},
      {"smiles": "CC(=O)c1ccc(Oc2cc(C)nc(-n3nc(C)cc3C)n2)cc1", "luminescence": "6880 (active)"},
      {"smiles": "Cc1nn(-c2ccccc2)c2c1C(=O)NC(=O)C(C)(C)C2", "luminescence": "3700 (active)"},
      {"smiles": "C/C(Cl)=C\\Cn1c(Nc2cccc(C)c2)nc2c1c(=O)n(C)c(=O)n2C", "luminescence": "3460 (active)"},
      {"smiles": "Oc1ccc(-c2csc(Nc3cccnc3)n2)cc1", "luminescence": "3250 (active)"},
      {"smiles": "COC(=O)Nc1ncc(CN2C(=O)c3ccccc3C2=O)s1", "luminescence": "2570 (inactive)"},
      {"smiles": "COc1ccc(CCNc2ncnc3nc[nH]c23)cc1OC", "luminescence": "3430 (active)"},
      {"smiles": "CCc1cc(=O)oc2cc(OCC(=O)N3CCCc4ccccc43)ccc12", "luminescence": "4550 (active)"},
      {"smiles": "CN(C)c1nc(N)nc(CSc2nnnn2-c2cccc3ccccc23)n1", "luminescence": "3420 (active)"},
      {"smiles": "CC(C)c1cc(C(=O)O)on1", "luminescence": "2070 (inactive)"},
      {"smiles": "COc1ccc(CCNC(=O)CCn2c(=O)oc3ccccc32)cc1OC", "luminescence": "3400 (active)"},
      {"smiles": "O=C(NCc1ccco1)c1cnn2c(C(F)(F)F)cc(-c3ccco3)nc12", "luminescence": "3240 (inactive)"},
      {"smiles": "CCOc1cc(C(=O)N2CCc3cc(OC)c(OC)cc3C2)ccc1OC(F)F", "luminescence": "11500 (active)"},
      {"smiles": "CCn1ncc(C2=NOC(C(=O)Nc3ccccc3C(=O)OC)C2)c1C", "note": "(centres undefined)", "luminescence": "5220 (active)"},
      {"smiles": "CCOc1cccc(-n2nnnc2-c2ccc(OC)cc2)c1", "luminescence": "4040 (active)"},
      {"smiles": "COC(=O)c1ccccc1NC(=O)C1CCN(S(=O)(=O)c2cc(OC)ccc2OC)CC1", "luminescence": "3570 (active)"},
      {"smiles": "COc1ccc(-c2nn3c(-c4ccccc4)nnc3s2)cc1OC", "luminescence": "8440 (active)"},
      {"smiles": "CCCCSc1nc2c(c(=O)n1CC)SC(C)C2", "note": "(centres undefined)", "luminescence": "2820 (inactive)"}
    ]}
  ]
}
